Compound activity as filed in PubChem BioAssay.
CBFb-RUNX1 inh: blocks binding between human CBF-beta and RUNX1 | AlphaScreen CBFb-His/RUNX1-biotin binding, biochemical | Potency, µM (series often up to 59.8 µM), without a hit: at the top dose activity, negative = inhibition, actives largely listed as inhibitors | 230,000 tested, under 10 active; active = well fitted curve in the direction sought with a large enough effect; inconclusive = small, poorly fitted or top-dose-only effect, or another doubt; inactive = no such curve, though single readings can be large; an effect the other way counts as inactive or inconclusive; also: % of control where 0% means no effect
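CBF-beta (His) and RUNX1 (biotin), 30 nM each; 20 min preassociation; + compound, 15 min; + beads 50 ng each (Ni, streptavidin), 90 min; RT; AlphaScreen read.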
ALDH1A1 inh: inhibitors of human aldehyde dehydrogenase 1A1; Potency, µM (series often up to 75.3 µM), for inactives: at the top dose activity, negative = inhibition, hits mostly inhibitors; actives 7.3% (n = 220,000); P00352; Purified ALDH1A1, NADH fluorescence, propionaldehyde substrate;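 also: potency is read from the fitted curve at half-maximal effect; plate controls were no enzyme wells and a reference inhibitor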
Target sequence (P00352 whole entry, looked up): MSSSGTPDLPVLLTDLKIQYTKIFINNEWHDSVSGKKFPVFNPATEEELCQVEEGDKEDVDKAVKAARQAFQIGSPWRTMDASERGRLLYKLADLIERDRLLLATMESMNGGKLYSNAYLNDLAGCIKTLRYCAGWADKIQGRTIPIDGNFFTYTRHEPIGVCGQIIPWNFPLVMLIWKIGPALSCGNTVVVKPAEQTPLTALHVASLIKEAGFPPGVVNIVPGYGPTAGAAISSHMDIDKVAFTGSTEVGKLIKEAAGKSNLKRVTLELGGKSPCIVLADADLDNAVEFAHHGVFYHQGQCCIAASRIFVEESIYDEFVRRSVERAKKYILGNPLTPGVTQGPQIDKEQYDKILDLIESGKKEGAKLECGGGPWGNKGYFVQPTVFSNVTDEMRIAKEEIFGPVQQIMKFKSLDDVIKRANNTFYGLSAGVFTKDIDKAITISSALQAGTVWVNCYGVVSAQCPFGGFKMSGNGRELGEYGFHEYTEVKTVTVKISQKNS
HPGD inh: inhibitors of human 15-hydroxyprostaglandin dehydrogenase (HPGD). P15428. purified HPGD, NADH fluorescence kinetic, PGE2 substrate. Potency, µM, without a hit: at the top dose activity change, negative = inhibition, most hits filed as inhibitors. actives 4.3% (n = 150,000); also: potency is read from the fitted curve at half-maximal effect; % is scaled to controls: 0 for no effect and ±100 for the full control effect
Target sequence (P15428 whole entry, looked up): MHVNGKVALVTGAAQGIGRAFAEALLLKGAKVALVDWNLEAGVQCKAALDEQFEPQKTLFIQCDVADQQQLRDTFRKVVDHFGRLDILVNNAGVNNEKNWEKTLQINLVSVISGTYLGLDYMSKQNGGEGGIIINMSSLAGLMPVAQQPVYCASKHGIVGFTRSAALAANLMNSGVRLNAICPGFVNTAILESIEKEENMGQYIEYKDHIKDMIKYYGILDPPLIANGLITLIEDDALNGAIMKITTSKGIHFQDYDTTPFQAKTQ
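NADH formation kinetics: reaction with 30 uM PGE2 and 1 mM NAD+ (final), 20 nM enzyme, Tris-HCl pH 8 with Tween 20, after 15 min compound preincubation at room temperature. Fluorescence change, last versus first of five reads.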
HTT cytoprotect: protects HTT-Q103 PC12 cells, measured by ATP. PC12 HTT-Q103 induced, cytoprotection, ATP luminescence, 40 h. Potency, µM (highest dose often 56.4 µM), inactives show cytoprotection (ATP increase), actives largely listed as activators. actives 0.14% (n = 230,000). AID 1471; active = well fitted curve in the direction sought with a large enough effect; inconclusive = small, poorly fitted or top-dose-only effect, or another doubt; inactive = no such curve, though single readings can be large; an effect the other way counts as inactive or inconclusive; also: potency is read from the fitted curve at half-maximal effect; % of control where 0% means no effect; nearly all actives have a fitted effect of over 45% in size
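Compounds were screened for protection of PC12 cells against cell death after tebufenozide induction (100 nM final) of mutant Huntingtin exon 1 (Q103) fused to GFP.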
JMJD2E inh: JMJD2E (human) inhibition | B2RXH2 | JMJD2E catalytic domain, FDH-coupled NADH fluorescence (FDH is formaldehyde dehydrogenase) | Potency, µM (doses to about 57.1 µM), for the others: at the highest dose activity change, negative = inhibition, actives largely listed as inhibitors | actives 1.6% (n = 230,000);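 also: potency is read from the fitted curve at half-maximal effect; 0% = wells with enzyme and -100% = buffer wells without enzyme; nearly all actives have a fitted effect of over 50% in size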
HTT aggregate: reduces HttQ103-GFP aggregates in PC12 cells. actives 1.1% (n = 220,000). PC12 HttQ103-GFP aggregates, Acumen cytometry, 40 h. Potency, µM (top dose mostly 46.1 µM), without a hit: top-dose activity change, negative = inhibition, most hits filed as inhibitors; active = well fitted curve in the direction sought with a large enough effect; inconclusive = small, poorly fitted or top-dose-only effect, or another doubt; inactive = no such curve, though single readings can be large; an effect the other way counts as inactive or inconclusive; also: potency is read from the fitted curve at half-maximal effect; % is scaled to controls: 0 for no effect and ±100 for the full control effect; nearly all actives have a fitted effect of over 60% in size
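Compounds (qHTS titration) were added to PC12 cells expressing an ecdysone-driven HTT exon 1 Q103–GFP fusion after induction with 100 nM tebufenozide. Aggregate formation was measured as GFP objects in cell lysates.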
* marks the source's active call; other numbers are inactive results; ? = inconclusive; . = no result shown; [ ] = remark or other dose. Shown are actives, neighbours in structure and some others; about 9.8% of the full set was active somewhere. Unless noted, calls follow the shape of the dose curve; as a rule, active = well fitted inhibition curve with a large enough effect (not every such curve was filed as active); inconclusive = small, poorly fitted or top-dose-only effect, or another doubt; inactive = no such curve, though single readings can be large or run the other way.

SMILES	CBFb-RUNX1 inh	ALDH1A1 inh	HPGD inh	HTT cytoprotect	JMJD2E inh	HTT aggregate
O=C(Nc1c2c(nc3ccccc13)CCCC2)c1cccc([N+](=O)[O-])c1	-18%	8%	-4%	-1%[10 µM]	1%	1%
COC(=O)CCN(C1CCCCC1)S(=O)(=O)c1ccc(S(=O)(=O)N2CCCCC2)cc1	4%	1.8µM*	-15%	11%	7%	5%
CCOC(=O)C1=C(c2ccccc2)c2ccc(OC)cc2N(S(=O)(=O)C(F)(F)F)C1C(=O)OCC (centres undefined)	?	?	?	-11%[40.3 µM]	.	.
NNC(=O)CC12CC3CC(C1)CC(n1ncnn1)(C3)C2	-5%	2.8µM*	2%	16%[10 µM]	13%	3%
CCOC(=O)c1c(/N=C/c2cc(OC)cc([N+](=O)[O-])c2O)sc(C)c1C	-11%	32µM*	-14%	-3%[10 µM]	-5%	18%
O=C(NNC(=S)Nc1ccc(Cl)cc1Cl)c1ccc(N2CCOCC2)c([N+](=O)[O-])c1	9%	0.45µM*	?	7%[10 µM]	3%	-30%
CN(C)c1cccc(C(=O)n2cc(C(=O)c3cc(F)ccc3O)cn2)c1	-4%	4.5µM*	-17%	-12%[10 µM]	?	?
O=C(c1ccccc1)N1CCC(c2nc(-c3ccc(S(=O)(=O)NCC4CCCO4)cc3)no2)CC1 (centres undefined)	0%	?	-17%	-5%	5%	6.3µM*
COc1ccc(CC(=O)OCC(=O)Nc2ccc(N3CCOCC3)cc2)cc1	8%	25µM*	.	5%[10 µM]	0%	16%[9.22 µM]
COC(=O)Nc1nn(-c2ccc(OC)cc2)c(=O)c(C#N)c1C	20%	25µM*	.	-10%	3%	-4%
CC1CN(S(=O)(=O)c2cccc(C(=O)OCC(=O)Nc3ccc4c(c3)OCO4)c2)CC(C)O1 (centres undefined)	7%	11µM*	-6%	-14%	-1%	1%
CCCN1CCC(=O)N(C(CSc2ccc(Br)cc2)Cc2ccccc2)CC1 (centres undefined)	2%	.	.	.	.	.
CCN(CC)c1ccc(NC(=S)NC(=O)c2cccs2)cc1	?	8.9µM*	.	-2%[10 µM]	-30%	25%[9.22 µM]
COC(=O)CNC(=O)CCc1nnc(C2(c3ccc(Cl)cc3)CCC2)o1	4%	8.9µM*	.	26%[10 µM]	8%	12%[9.22 µM]
O=C(CSc1nnnn1C1CC2CCC1C2)Nc1ccnc2ccccc12 (centres undefined)	4%	2.5µM*	?	21%[10 µM]	-1%	?
O=C(COc1ccc(Br)cc1)c1ccc2c(c1)CCCC2	?	9%	-28%	-5%	2%	-27%
O=C(NN1C(=O)/C(=C/C=C/c2ccco2)SC1=S)c1ccncc1	.	.	.	-13%[10 µM]	20µM*	-14%[9.22 µM]
CCCCCCCCCCCCCCCCCCOC[C@@H](O)COP(=O)([O-])OCC[N+](C)(C)C	-14%	5%	-5%	?	-1%	.
CCCCCn1c(CN2CCN(C(=O)c3ccco3)CC2)nc2c1c(=O)n(C)c(=O)n2C	3%	.	.	6%[10 µM]	6%	6%[9.22 µM]
Cn1cccc1C(=O)OCC(=O)NC1CCS(=O)(=O)C1 (centres undefined)	-9%	3%	.	-14%	-1%	-3%
O=C(NCc1ccccc1Cl)C(=O)NCC1OCCN1S(=O)(=O)c1cccs1 (centres undefined)	12%	14µM*	.	14%[10 µM]	-17%	23%
O=S(=O)(c1ccc(S(=O)(=O)N(Cc2cccs2)CC2CCCO2)cc1)N1CCCCC1 (centres undefined)	15%	7.9µM*	-4%	-2%	-4%	-30%
CCCn1ncc(CN2CCN(CCc3ccccc3)C(CCO)C2)c1C (centres undefined)	4%	7%	.	-4%[10 µM]	3%	-8%[9.22 µM]
O=C(COc1ccccc1)Nc1sc2c(c1C(=O)NCc1cccnc1)CCCC2	-11%	20µM*	-12%	4%[10 µM]	?	-6%
Cc1nc(-c2ccc(Cl)cc2)sc1C1(C)CC(c2ccc(C#N)cc2)=NO1 (centres undefined)	?	.	.	14%[10 µM]	?	8%[9.22 µM]
SMILES	CBFb-RUNX1 inh	ALDH1A1 inh	HPGD inh	HTT cytoprotect	JMJD2E inh	HTT aggregate
CC1(C)CC(=O)c2cnc(N)nc2C1	7%	?	-12%	11%	5%	0%
CCCN(Cc1cc2cc(C)ccc2[nH]c1=O)C(=O)c1cccc(OC)c1	3%	?	?	-26%[0.074 µM]	?	10µM*
CCCCn1c(SCC(=O)NC2CC(C)(C)NC(C)(C)C2)nc2cc(S(N)(=O)=O)ccc21	18%	.	.	-4%[10 µM]	11%	-13%[9.22 µM]
CCOC(=O)/C=C1\NC(C)(C)Cc2cc(OC)c(O)cc21	-2%	11µM*	35µM*	-31%	-8%	26%
C=CCNC(=O)NC(=O)COC(=O)/C(C#N)=C/c1ccc(OC)cc1	5%	25µM*	.	11%	?	-11%
Cc1ccccc1NC(NC(=O)OCCn1c([N+](=O)[O-])cnc1C)C(Cl)(Cl)Cl (centres undefined)	-7%	-9%	-17%	?	-5%	-3%
CCN1C(=O)C(CC(=O)Nc2ccc(F)cc2)N(CCc2ccc(OC)cc2)C1=S (centres undefined)	5%	10µM*	.	-16%[10 µM]	-17%	3%[9.22 µM]
Cc1c(NC(=O)COC(=O)c2ccc(S(=O)(=O)N3CCOCC3)cc2)c(=O)n(-c2ccccc2)n1C	0%	10%	.	.	?	5%
CC1(C)CC(=O)C(C=Nc2ccc(O)c(N=CC3=C(O)CC(C)(C)CC3=O)c2)=C(O)C1	-9%	1.1µM*	.	19%[10 µM]	3.2µM*	-19%
COc1ccc(OC)c(NC(=S)NN2CCOCC2)c1	1%	10%	-4%	-7%[10 µM]	-1%	11µM*
[O-]/C(=C(\C(=S)NCc1ccccc1)[n+]1ccccc1)c1ccc(Cl)cc1	-16%	8.9µM*	.	-5%[10 µM]	-12%	1%
CCOC(=O)Cc1csc(NC(=O)CCCC(=O)O)n1	7%	12%	.	7%[10 µM]	-6%	0%[9.22 µM]
CCOC(=O)[C@H](Cc1ccc(O)cc1)NC(=O)c1ccccc1	5%	.	.	.	.	.
Cc1ccccc1N1C(=O)CC(Sc2nnc(-c3ccccc3)o2)C1=O (centres undefined)	9%	7.9µM*	-29%	-96%	-3%	22µM*
CCN(CC)S(=O)(=O)c1cccc(-c2n[nH]c(=S)n2C)c1	2%	1%	.	-47%	9%	0%
COc1ccccc1NC(=S)NCc1ccco1	5%	-11%	-29%	-3%	-5%	12%
Nn1c(SCC(=O)Nc2ccc3c(c2)OCO3)nnc1-c1cccc(Cl)c1	5%	3%	-6%	-15%	4%	10%
Cc1ccc(N=C2NC(=O)/C(=C\c3ccco3)S2)cc1	?	-11%	?	.	-8%	15%
CC(=O)Oc1cc(-c2coc3cc(OC(C)=O)c(OC(C)=O)c(OC(C)=O)c3c2=O)cc(OC(C)=O)c1OC(C)=O	.	?	7.9µM*	.	3.2µM*	.
